# Reference: ChEMBL document CHEMBL3988442, “University of Dundee, Small-Polar-MMV Screening Library” (2021)
# About 13,000 (27%) of roughly 48,000 compounds showed an effect of 50% or more. The list shows a part of the results.
# Tested on: Wolbachia pipientis
# Experiment: Anti-Wolbachia Cell-Based Screen
# Assay type: functional
# Set-up: scale not given: in the data most compounds retested in dose-response had high values
# Details: 5 µM
row,SMILES,Percent Effect
1,CC(C)CC(=O)NS(=O)(=O)c1ccc(C#N)cc1C(F)(F)F,112.6%
2,Cc1ccc(CNC2CC3(CCN(CCO)CC3)c3ccccc32)s1.O=C(O)C(F)(F)F.O=C(O)C(F)(F)F (centres undefined),107.2%
3,CCn1cc(N2Cc3nc(N4CCN(C)CC4)ncc3C2=O)cn1,-2.562%
4,CCSc1ncc(CN2C[C@H]3CC[C@@H]2CN(C2CCOCC2)C3)cn1,15.93%
5,CCCNC(=O)c1ccc2c(OC)n(C)nc2c1,-11.42%
6,COc1ccc([C@@H]2CN(Cc3cccnc3N)C[C@H]2NC(C)=O)cc1,100.4%
7,CN1CCN(Cc2cn3c(n2)CN(C(=O)c2cccn2C)CC3)CC1.O=C(O)C(F)(F)F.O=C(O)C(F)(F)F,2.395%
8,Cn1ncc(N2CCC(CNC3CC(c4ccccc4)C3)CC2)cc1=O (centres undefined),0.2132%
9,CC(C)CN1CCS(=O)(=O)[C@@H]2CCN(S(=O)(=O)CC(C)C)CC[C@@H]21.O=C(O)C(F)(F)F,-0.8095%
10,CNc1nc(CNC(=O)Nc2cccc(F)c2)cs1,-0.1987%
11,CC(C)c1cc(NC(=O)c2ccc([S+]([O-])C(C)C)cc2)[nH]n1 (centres undefined),112.1%
12,Cc1nc(CN(Cc2cccs2)C2CCS(=O)(=O)C2)oc1C (centres undefined),-2.391%
13,CCCSCC(=O)N1CCN(c2ccc(OC)cc2)CC1C (centres undefined),15.77%
14,CCS(=O)(=O)NCCNc1c(C#N)cnc2c(C)cc(F)cc12,-8.935%
15,CNCC(=O)Nc1ccc(-c2cnc(NCCS(C)(=O)=O)nc2)cc1,99.21%
16,CC(C)CN1CCc2c(CN(C)Cc3ccco3)cncc2C1.Cl.Cl.Cl,112.5%
17,NCCc1c(-c2ccc(F)cc2)[nH][nH]c1=O,105.4%
18,N#CCCNC(=O)CN1CCC(c2cc3ccccc3[nH]2)CC1,7.04%
19,CNC(=O)c1[nH]nc2ccc(I)cc12,8.904%
20,Cc1cc(NC(N)=O)ccc1C(=O)N(C)C,10.57%
21,COCc1noc(Cn2c(C)cc(C(F)(F)F)cc2=O)n1,123.4%
22,O=C(c1ccccn1)N1CCC(S(=O)(=O)c2ccccc2)C1 (centres undefined),101.3%
23,CCc1nccn1C1CCCN(C(=O)c2ccn(C)c(=O)c2)C1 (centres undefined),-5.694%
24,COCCN1C(=O)C2(CCC(C(=O)Nc3cccc(C)c3)CC2)N=C1C (centres undefined),-14.6%
25,CC1(C(N)=O)CN(CC2CCOCC2)CCO1 (centres undefined),88.24%
26,COC(=O)CCNC(=O)c1ccc(OCc2ccccc2)nc1,0.7688%

row,SMILES,Percent Effect
1,Cc1cnccc1-n1nc(C(C)C)nc1CCN(C)S(C)(=O)=O,-12.77%
2,Cc1noc(COCC(=O)Nc2ncccc2Br)n1,-14.88%
3,COCCNC(=O)c1nn(-c2cccc(C(C)C)c2)cc1O,-7.047%
4,Cc1nc(N2CCCC2)nc2c1CN(C(=O)N(C)C)CC2,100.4%
5,COCC(=O)N1CCN(C(=O)c2cccs2)[C@@H](C(=O)OC)C1,-3.923%
6,Cc1cnn(CCNCc2cc(-c3ccccc3)no2)c1,2.44%
7,O=C(NCc1ccc2nonc2c1)C1CCN(C(=O)C2CCC2)CC1,6.946%
8,COc1ccccc1S(=O)(=O)N1CCC(Oc2cccnn2)CC1,-12.85%
9,FC(F)(F)CCc1ccnc(N[C@H]2CC[C@H](n3cnnc3)CC2)n1,-3.85%
10,OC[C@H]1CCCN1c1nccc(-c2cncnc2C2CCCCC2)n1,101.1%
11,CS(=O)(=O)CC1CCCN(C(=O)Cn2cccc(C(F)(F)F)c2=O)C1 (centres undefined),2.203%
12,CS(=O)(=O)c1ccc(CNCC2CCN(CCO)CC2)cc1,-3.753%
13,CN(C)C(=O)COCc1cncc2c1CCN(Cc1ccccn1)C2.O=C(O)C(F)(F)F.O=C(O)C(F)(F)F,86.2%
14,CN(Cc1cccc(O)c1)CC1CCCN(CCc2ccc(Cl)cc2)C1 (centres undefined),2.569%
15,Cc1ccoc1C(=O)NCCOc1ccc(C(F)(F)F)cn1,-4.463%
16,Cc1nc2c(c(NCc3ccc(-c4ccccn4)s3)n1)CCNCC2,3.518%
17,CN(C)CCOCC1CN(Cc2ccc(F)cc2)Cc2nnn(C)c21.O=C(O)C(F)(F)F.O=C(O)C(F)(F)F (centres undefined),94.54%
18,O=C(NCCC(O)c1ccco1)c1ccco1 (centres undefined),-7.433%
19,COc1ccc(OC)c(C(O)CN2CCN(C3CCCC3)CC2)c1 (centres undefined),3.384%
20,COC[C@@H]1CCCN1C(=O)c1cc(-c2cccc(OC)c2)n[nH]1,-18.68%
21,O=C(NCCC1=CCCCC1)C1CCCN(c2ccc3nncn3n2)C1 (centres undefined),4.301%
22,COc1ccc(OCc2cc(C(=O)N3CC=CC3)n[nH]2)c(Cl)c1,6.358%
23,N#CCCN(Cc1ccco1)C(=O)CCCc1ccccc1,9.287%
24,O=C([C@@H]1Cc2[nH]cnc2CN1C(=O)NC1CCCCC1)N1CCCC1,6.906%
25,Cc1cnccc1CNCc1ccc(OC23CCCN(CC2)C3)cc1 (centres undefined),106.9%
26,CSc1ccc(CNC(=O)C2CC(=O)N(C(C)(C)C)C2)cc1 (centres undefined),13.09%

row,SMILES,Percent Effect
1,NC(=O)NC(=O)CCN(Cc1ccccc1)CC1CCOCC1,-17.87%
2,O=C(O)C(F)(F)F.O=S(=O)(C1CC1)N1CCc2ncnc(-c3ccncc3)c2CC1,-12.42%
3,OCCN(Cc1ccccc1)Cc1nc(-c2ccc3c(c2)OCO3)no1,99.41%
4,N#Cc1cccc(C(=O)N2CC[C@H]3[C@H]2CCN3CC2CCOCC2)c1.O=C(O)C(F)(F)F,-18.46%
5,COc1cc(C2(C(=O)N3CCN(CC(C)O)CC3)CC2)ccc1C (centres undefined),6.894%
6,Cc1cc(C2CCCN2CC(=O)N(CCC#N)c2ccccc2F)on1 (centres undefined),6%
7,COCCSc1ccc(C(C)NC(=O)Nc2cccnc2)cc1 (centres undefined),-3.032%
8,COCCOCC(=O)N(Cc1cccc(C)c1)C(C)C,-6.619%
9,CNc1ncc(CN(C)c2nc(C3CCCC3)nc3c2cnn3C)cn1,113.7%
10,O=C(NC1CCCN(CCc2ccccc2)C1)c1cnccn1 (centres undefined),115.1%
11,CNS(=O)(=O)CC1CCCN1c1ccccn1 (centres undefined),-17.04%
12,COc1ccc2c(c1)CC(C(=O)N(C)Cc1noc3c1CCCC3)CO2 (centres undefined),-16.58%
13,Cc1cc(C)nc(NC2CCCN(CCCc3ccccc3)C2)n1 (centres undefined),120.4%
14,CCN1CCC(Cn2ccc3c(OC)c(OC)ccc3c2=O)C1 (centres undefined),-8.791%
15,COCC(=O)N1CCOC(c2ccc(N(C)C)cn2)C1 (centres undefined),108.5%
16,CCC(CNC1CCN(C(C)=O)CC1)Oc1cccc(C)c1 (centres undefined),3.033%
17,O=S1(=O)N=C(SCc2ccc(Cl)cc2)Nc2ccc(F)cc21,26.5%
18,Cc1ccc(C2CN(Cc3cnc(-c4cccnc4)s3)CCO2)o1 (centres undefined),6.287%
19,COCCN1CCN(CC(=O)N(C)Cc2cccc(F)c2)CC1C (centres undefined),-2.425%
20,CCC(CNC(=O)Cn1ccnc1)Oc1cccc(F)c1 (centres undefined),0.7752%
21,CCn1nccc1C(=O)NC(Cn1cccn1)C(C)(C)C (centres undefined),98.31%
22,Cc1ncsc1-c1nc(-c2cccc(CN3CCOCC3)c2)no1,1.772%
23,CN1CCN(C(=O)c2ncn3c2CNS(=O)(=O)c2ccccc2-3)CC1,3.453%
24,Cc1ccc(NC2CCCN(C3Cc4ccccc4C3)C2)nn1 (centres undefined),-17.09%
25,N#Cc1cn(CC(=O)NC2CC2)c2ccc(Br)cc2c1=O,-2.411%
26,CCn1cc(C(=O)N2CCOC(c3nc(-c4cccs4)no3)C2)cn1 (centres undefined),116.8%

row,SMILES,Percent Effect
1,Cc1ccc(S(=O)(=O)n2ccc(C(=O)NCC(F)(F)F)c2)cc1,31.33%
2,CCC(C)(C)C(=O)N1CCN(C2=NCC(C)S2)CC1 (centres undefined),-0.6002%
3,CCn1cc(NC(=O)NCC(O)c2ccccc2)cn1 (centres undefined),-11.2%
4,CC1CCN(S(=O)(=O)c2cccnc2)c2ccccc2S1 (centres undefined),-3.494%
5,NC(=O)C1CN(C(=O)NCC2(c3ccc(F)cc3)CCC2)CCO1 (centres undefined),2.915%
6,c1ccc2c(N3CCCC3Cn3cccn3)ncnc2c1 (centres undefined),-8.877%
7,COCC(=O)NCCSCCOc1cccc(Br)c1,5.807%
8,COCC1CN(Cc2csc(C)n2)Cc2nccn2C1.O=C(O)C(F)(F)F (centres undefined),-4.637%
9,Cc1cc2ccccc2n1CCC(=O)NCc1ncc[nH]1,-13.5%
10,Cc1ccc(CC(=O)N2CCC(c3nnc4n3CCC4)CC2)cc1,-4.36%
11,CCCN(C(=O)c1cccnc1)c1nc2c(s1)CCc1c-2cnn1C,53.11%
12,CCN(CC)C(=O)Cc1csc(C(C)C)n1,-7.822%
13,COCCN1CCC2(CC1)CC(OCC1CC1)c1ccc(C)cc12 (centres undefined),-29.1%
14,CN(Cc1ccco1)C(=O)[C@H]1CSCN1C(=O)OC(C)(C)C,12.78%
15,CC(NC(=O)c1cccs1)C(=O)NCc1cccnc1N1CCCCC1 (centres undefined),-0.6319%
16,COc1ccnc(CNc2cc(C3CC3)ncn2)c1,-5.331%
17,Cl.O=C(NC1CCCC1)c1ccnc(C2CCNCC2)c1,105.6%
18,Cc1ccnc(C2CN(Cc3cnn(-c4ccccc4C(=O)O)c3)C2)n1,148.5%
19,CNC(=O)c1ccc(C(=O)N2CCCC(n3ccnc3)C2)cn1 (centres undefined),118%
20,CC(=O)N(Cc1noc(C)n1)C1CCN(Cc2cnc(C)s2)C1 (centres undefined),83.55%
21,CCN(Cc1cc(Br)ccc1F)C(=O)C(C)NC(N)=O (centres undefined),-3.713%
22,Cc1ccc(-c2noc(CNCC3CN(C)CCO3)n2)cc1F (centres undefined),8.94%
23,CN(C)c1cc(CNC(=O)c2cnccn2)ccn1,139.9%
24,Cc1nc(CN2CCc3ncnc(-c4ccccc4)c3CC2)cs1.O=C(O)C(F)(F)F,-8.271%
25,CN1CCN(Cc2ccccc2Oc2ccc(C(N)=O)cn2)CC1,-9.578%
26,CC(=O)N1Cc2ccccc2C[C@H]1C(=O)Nc1ccccn1,-1.208%
